Test results as given in the supplement of paper PMC6555819.

Tests used:
Test in all cases: PBM binding z-score (relative to random genomic background probes); higher = stronger binding; sequences stand for … in GC…GCGATTGACAGCGTAGAATGAAGG
[1] = system: FXR:RXRa (NR concentration 270 nM, RXRa partner concentration 90 nM)
Outline: (§1)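 Custom Agilent 4×180K protein-binding microarrays carried double-stranded probes, each with a 34-nt variable region. These regions held direct-repeat seeds, single-nucleotide variants, half-site ablations and random human genomic background sequences. Ligand-free nuclear receptor dimers were incubated on the arrays for 1 h, antibodies against each partner (one per run) detected binding, and scanned fluorescence was regression-normalized. Binding z-scores take the random background probes as reference.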

[2] = system: LXRa:RXRa (NR concentration 270 nM, RXRa partner concentration 90 nM)
Outline: as §1

[3] = system: LXRa homodimer (NR concentration 270 nM)
Outline: as §1

[4] = system: LXRb:RXRa (NR concentration 270 nM, RXRa partner concentration 90 nM)
Outline: as §1

[5] = system: LXRb homodimer (NR concentration 270 nM)
Outline: as §1

[6] = system: PPARa:RXRa (NR concentration 270 nM, RXRa partner concentration 90 nM)
Outline: as §1

[7] = system: PPARg:RXRa (NR concentration 180 nM, RXRa partner concentration 90 nM)
Outline: as §1

[8] = system: PPARg:RXRa 270nM:90nM, anti-RXR (NR concentration 270 nM, RXRa partner concentration 90 nM)
Outline: as §1

[9] = system: PPARg:RXRa 30nM:10nM, anti-RXR (NR concentration 30 nM, RXRa partner concentration 10 nM)
Outline: as §1

[10] = system: PPARg:RXRa 90nM:30nM, anti-RXR (NR concentration 90 nM, RXRa partner concentration 30 nM)
Outline: as §1

[11] = system: PPARg:RXRa DBDmut IVT, anti-RXR (DBD mutation: RXRa K156A/R161A, NR concentration 270 nM, RXRa partner concentration 90 nM)
Outline: as §1

[12] = system: PPARg:RXRa IVT, anti-PPARg (NR concentration 270 nM, RXRa partner concentration 90 nM)
Outline: as §1

[13] = system: PPARg DBDmut:RXRa IVT, anti-PPARg (DBD mutation: PPARg1 K132A/R137A, NR concentration 270 nM, RXRa partner concentration 90 nM)
Outline: as §1

[14] = system: PPARg DBDmut IVT, anti-PPARg (DBD mutation: PPARg1 K132A/R137A, NR concentration 270 nM)
Outline: as §1

[15] = system: PPARg homodimer (NR concentration 180 nM)
Outline: as §1

[16] = system: PXR:RXRa (NR concentration 270 nM, RXRa partner concentration 90 nM)
Outline: as §1

[17] = system: PXR homodimer (NR concentration 270 nM)
Outline: as §1

[18] = system: RARa:RXR (NR concentration 270 nM, RXRa partner concentration 90 nM)
Outline: as §1

[19] = system: RARa homodimer (NR concentration 270 nM)
Outline: as §1

[20] = system: RARb:RXRa (NR concentration 270 nM, RXRa partner concentration 90 nM)
Outline: as §1

Sequence	PBM binding z-score [1]	PBM binding z-score [2]	PBM binding z-score [3]	PBM binding z-score [4]	PBM binding z-score [5]	PBM binding z-score [6]	PBM binding z-score [7]	PBM binding z-score [8]	PBM binding z-score [9]	PBM binding z-score [10]	PBM binding z-score [11]	PBM binding z-score [12]	PBM binding z-score [13]	PBM binding z-score [14]	PBM binding z-score [15]	PBM binding z-score [16]	PBM binding z-score [17]	PBM binding z-score [18]	PBM binding z-score [19]	PBM binding z-score [20]
GCGAGCAGGCCATTTGGGTCACTCAATGACGGGC	0.039	-0.0343	-0.692	0.145	-1.06	1.37	0.6	0.408	-0.542	0.0983	0.844	2.03	-1.33	-0.968	0.0566	0.738	0.189	0.937	-0.309	1.69
GCTATTAGTTGTAAGGGCAACCGAATGATTCTCG	0.301	0.305	0.235	0.38	-0.00961	0.472	0.397	0.63	0.129	0.634	0.378	0.518	0.0721	0.01	0.811	0.273	0.159	0.496	0.359	1.41
GCTGCTAGGTCAACAGATGGTCAGCTAAAGCTCG	3.13	2.22	-0.297	1.37	-0.198	2.99	2.43	2.5	0.277	1.86	4.44	3.68	-0.0685	-0.727	1.6	1.22	-0.762	2.23	-0.595	3.97
CAAACTAGGCCACGAAAGGTCAAAGTCGAATGAC	5.14	6.19	5.85	5.69	1.75	6.2	7.45	6.7	4.3	6.62	7.17	7.41	1.6	1.85	4.86	5.73	1.95	6	2.49	4.68
TAGCCTAGGTCCGATCGGGCCAGTATACGCTATA	-1.62	-1.4	-0.978	-1.3	-1.45	-0.907	-0.184	-1.28	-1.09	-1.31	-1.07	-0.553	-0.601	-1.51	-1.58	-1.01	-1.16	-1.17	-1.53	-1
CCGACTGGAGCAGAAAGGTTACCATACCATCCGG	0.42	0.894	-0.0298	0.813	-0.611	1.77	1.61	2.5	0.683	2.24	0.54	0.511	-0.716	-0.66	0.708	1.02	-0.102	2.11	-0.788	1.52
TCTCGGAGGACACGAAGGTCAGAGGTTTCCAGAG	1.53	1.38	0.357	1.1	-0.91	2.12	0.856	2.22	2.35	2.2	1.38	1.27	-0.769	-0.978	1.73	2.39	1.24	2.75	0.0674	3.42
GCTGTTAGGTCAGGTTGGTCAGCTAACGGGTACG	1.95	1.14	-0.132	1.04	0.0917	1.79	0.166	1	-0.41	0.138	2.26	1.9	-0.586	0.313	1.07	0.645	-0.159	1.28	0.0798	3.49
CCTAGCAGGCCAATCTGGGTCACCCAAGGCTTGA	0.68	1.16	-0.385	0.427	-0.863	3.04	2.45	2.51	-0.13	1.89	3.64	4.92	-0.253	-1.35	0.456	1.03	-0.451	1.59	-0.135	1.62
TCTTCTAGGTCAGTTGGTCAGCTAACGAGCTGCC	2.21	1.87	0.567	1.71	3.5	2.99	3.77	4.43	4.38	4.54	6.39	6.42	3.22	3.33	2.21	1.3	0.447	1.58	1.05	3.79
CCGACTTGGGCAGAAAGGTTACCATACCATCCGG	0.0234	0.228	-0.275	0.646	-1.09	1.44	1.06	1.64	0.23	0.892	-0.147	-0.369	-0.764	-1.15	0.811	0.592	-0.331	1.16	-0.0756	1.12
GCTAGTTGGTCAGTAAAAGGTCAGACACCGGTCG	1.99	3.15	2.83	2.74	0.106	3.24	1.79	3.25	1.03	2.7	0.754	1.67	-0.192	0.136	3.21	3.35	0.554	4.17	0.966	3.71
CGAACTAGGTCATTGGCAGGACAGTGAATAGTAA	4.29	2.62	0.219	1.66	-0.306	4.73	7.68	6.26	3.37	5.72	8.14	8.31	3.04	0.566	1.51	1.61	-0.0888	2.11	0.516	3.71
TCATATAGGTAAAAGGTGAAATTCGGTGTGGTAA	2.42	1.99	0.471	2.11	0.332	5.49	8.93	8.13	8.19	8.89	5.31	5.24	2.68	1.94	2.68	1.62	1.11	2.81	1.72	1.89
CCTACTGGGCCATTCAGAGGTGATTGATCATATG	-0.00465	0.0536	-0.239	-0.138	-0.593	0.81	0.504	0.898	-0.276	0.119	3.85	3.8	0.186	-0.0997	0.152	0.147	-0.0295	0.451	0.129	0.622
CCTACTGGGCCAACAGGTCATTGATATCAACGTT	1.42	1.52	1.37	1.98	-0.204	3.21	4.01	4.41	2.65	4.24	4.64	4.84	0.0699	0.305	1.23	1.92	0.325	2.13	-0.373	2.12
CGTCCAAGGTCAAGGGTCAGTGAAGAGATGACGG	7.75	5.84	1.02	5	0.392	6.46	8.85	7.9	6.12	7.94	3.08	5.28	0.202	-0.0608	5	5.97	1.43	8.23	1.5	5.81
TCATATAGGTAAATGGTAGGTGAAAGTCCGATCT	1.34	1.54	0.813	1.26	0.456	1.8	1.39	3.17	3.85	3.74	4.03	3.04	0.629	0.943	1.37	0.974	0.669	1.43	1.61	0.698
CGAGCTAGGTCAAGGACAGTGAATCTCCGCACGC	3.4	2.03	-0.283	1.22	-0.582	3.06	2.07	2.14	0.109	1.07	3.38	2.99	-0.96	-1.07	1.61	1.01	-0.22	2.02	0.121	3.74
